Source: PubChem BioAssay (National Center for Advancing Translational Sciences (NCATS))
Shown are actives, neighbours in structure and some others; about 21% of the full set was active somewhere.
Pf growth 96h = Primary qHTS for delayed death inhibitors of the malarial parasite plastid, 96 hour incubation; P. falciparum luciferase reporter growth, 96 h; Potency, µM (titrated, usually from 28.7 µM), hits mostly inhibitors; 320,000 tested, 6.9% active
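Erythrocytes infected with luciferase-expressing P. falciparum were dispensed at 2% hematocrit and 0.05% parasitemia (final), then incubated with compounds 96 hours at 37 C in 5% CO2. Luminescence after detection reagent addition reported growth.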
Pf growth 48h = Primary qHTS for delayed death inhibitors of the malarial parasite plastid, 48 hour incubation. AID 504832, 2011. 310,000 tested, 5.9% active. P. falciparum luciferase growth in erythrocytes, 48 h. Potency, µM (highest dose often 28.7 µM), actives largely listed as inhibitors
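Here the parasites carry a stable luciferase gene and grow inside erythrocytes in Albumax-based RPMI medium with compound for one erythrocytic cycle. Activity is scored as loss of luminescent signal.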
NS1 inh = qHTS Assay for Inhibitors of Influenza NS1 Protein Function | 270,000 tested, 0.4% active | Potency, µM (doses to about 46.1 µM); calls by dose curve; further: actives are rising curves; nearly all actives have a fitted effect of over 50% in size
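S. cerevisiae expressing influenza A NS1, grown in glucose, washed, then diluted 1:100 into pH 6.0 -URA galactose medium with 23 nl compound. Growth recovery read as OD600; NS1-free strain serves as control.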
Cycloheximide cs = Cycloheximide Counterscreen for Small Molecule Inhibitors of Shiga Toxin; cell reporter, cycloheximide protein synthesis inhibition counterscreen; max response, %; 300,000 tested, 12% active; in the data active means max response mostly above about 13%, no sharp cut-off; inactive means mostly below about 14%; further: read at 38.3 µM for the half of the compounds with a filed dose
Shiga toxin inh = A qHTS for Small Molecule Inhibitors of Shiga Toxin. Vero cells, Shiga toxin protein synthesis inhibition reporter. inhibition, % at 38.7 µM. 290,000 tested, 9.2% active. AID 2315, 2010; in the data active means inhibition mostly above about 28%, no sharp cut-off; inactive means mostly below about 43%
Sm TGR inh = qHTS Assay for the Inhibitors of Schistosoma Mansoni Peroxiredoxins; Schistosoma mansoni thioredoxin glutathione reductase (TGR), Q962Y6; purified TGR, DTNB reduction, TNB absorbance 405 nm; Potency, µM (doses to about 114 µM), hits mostly inhibitors; 360,000 tested, 3% active; further: nearly all actives have a fitted effect of over 60% in size
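First, TGR (20 nM dispensed) and NADPH were mixed with compound. Second, a 15 min room-temperature incubation followed. Third, further NADPH and then DTNB were added to start the reaction. Finally, TNB absorbance was monitored kinetically.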
Numbers stand for hits; - = inactive; ? = inconclusive; . = no result shown; ! = repeats disagree; [ ] = dose if it differs, or a comment. Unless noted, the call rests on the fitted dose curve; in most records, active means well fitted curve in the direction sought with a large enough effect; inconclusive means small, poorly fitted or top-dose-only effect, or another doubt; inactive means no such curve, though single readings can be large; an effect the other way counts as inactive or inconclusive.

SMILES | Pf growth 96h | Pf growth 48h | NS1 inh | Cycloheximide cs | Shiga toxin inh | Sm TGR inh
C=CCc1cc(Cl)ccc1OCCOCCNC(C)(C)C | - | 13.1µM | - | - | - | .
Cc1ccc(-c2nnc(NC(=O)c3ccco3)s2)cc1 | ? | - | - | 28 | 96 | -
CCOC(=O)CSc1nnc(-c2ccc(S(=O)(=O)N3CCOCC3)cc2)n1-c1ccccc1 | . | 7.4µM | - | - | - | -
COc1ccc(-c2nnc(SCC(=O)Nc3nncs3)o2)cc1 | - | - | . | - | - | -
O=C(C1=C[C@@H](c2ccc(C(F)(F)F)cc2)C[C@@H](OCc2ccc(CO)cc2)O1)N1CCN(Cc2ccc3c(c2)OCO3)CC1 | 2.3µM | ? | - | - | - | -
O=C(NC1CCCCC1)N1CCN(c2ncccn2)CC1 | - | . | - | - | - | -
CS(=O)(=O)N(CC(=O)NCCSCc1c(F)cccc1Cl)c1ccc2c(c1)OCO2 | - | 11.7µM | - | - | - | -
COc1ccc(-c2csc(NC(=S)NC(=O)c3cccs3)n2)cc1OC | ? | 12µM | - | - | - | -
C(=N\NCc1ccccc1)/c1ccc2nccnc2c1 | - | - | - | 37 | 64 | -
O=C(O)/C=C\C(=O)Nc1ccccn1 | . | . | - | . | . | .
CCOC(=O)c1cc(OC(=O)c2cc(OC)c(OC)c(OC)c2)n(-c2ccccc2)n1 | . | . | . | . | . | -
CCN(CC)S(=O)(=O)c1ccc(NC(=O)CCNC(=O)c2ccccc2)cc1 | ? | -[0.00184 µM] | - | - | - | -
COc1ccc(C(=O)N2CCN(C(=O)COc3ccccc3)CC2)cc1OC | . | . | . | . | . | -
CCOC(=O)C1(Cc2cccc(F)c2)CCN(Cc2ccon2)CC1 | ? | - | - | - | - | -
O=C(Cc1ccccc1)OCC(=O)c1ccccc1 | 12µM | - | - | 30 | - | -
COc1cc(SC)ccc1C(=O)Nc1c(C)cccc1C | ? | ? | - | 13.0 | - | -
Cc1cccc(NCc2nc3ccccc3n2Cc2ccccc2)c1 | ? | . | - | - | - | -
COc1ccc(NS(=O)(=O)c2cccc(C(=O)NNC(=O)CNC(=O)c3ccccc3F)c2)cc1 | - | - | . | . | . | -
COC(=O)/C(C#N)=C/c1c[nH]c2ccccc12 | ? | - | . | 37 | 103 | -
Cc1ccc(C(=O)NCCc2nnc3ccc(SCC(=O)N4CCCC4)nn23)cc1 | ? | - | - | 42.3 | 53.4 | -
Cc1ccccc1Cc1c(C)nc2c(C(=O)NCc3ccc4c(c3)OCO4)cnn2c1C | ? | ? | - | - | - | -
Cn1cccc1-c1nc2ccc(NC(=O)c3cccs3)cc2[nH]1 | 11.7µM | - | - | 26.1 | - | -
N#CC1=C(N)Oc2ccc3ccccc3c2C1c1cccnc1 (centres undefined) | - | - | - | - | - | 40µM
CC(=O)Nc1ccc(-c2nnc(SCc3ccc(C)cc3)n2C)cc1 | . | . | - | - | - | -
CCOC(=O)N1CCN(C(=O)CCCCn2c(=S)[nH]c3ccsc3c2=O)CC1 | - | - | . | - | - | -
SMILES | Pf growth 96h | Pf growth 48h | NS1 inh | Cycloheximide cs | Shiga toxin inh | Sm TGR inh
C/C(=N\O)c1ccc2c3c([nH]c2c1)CCCC3 | - | - | - | 65 | 20 | -
NC(=O)CN(c1ccc([N+](=O)[O-])cc1)S(=O)(=O)c1ccccc1 | - | ? | - | - | - | -
Cc1ccc(OCc2nc(-c3ccccn3)no2)c(Br)c1 | 2.33µM | - | - | - | - | -
CN1CCN(C(=S)NC(=O)c2ccccc2Br)CC1 | 1.9µM | - | - | - | - | -
CSc1nsc(SCC(=O)Nc2nc3ccc(C)cc3s2)n1 | - | - | - | 20.0 | - | -
COCCn1c(SCC(=O)NCCc2ccccc2)nnc1-c1ccco1 | -[5.75 µM] | - | - | - | - | ?
CCN(CC)CCN1C(=O)C(=O)/C(=C(/O)c2cnn(-c3ccccc3)c2C)C1c1ccc(C)o1 (centres undefined) | . | - | - | 47 | 87 | ?
CCc1c(C)sc(NC(=O)c2cccs2)c1C#N | - | - | - | 53 | 77 | -
Cc1ccc(C)c(N=Cc2cc3c(cc2[N+](=O)[O-])OCO3)c1 | 0.042µM | ? | . | - | - | -
CCOC(=O)C1=C(C)N=C2SC(C)C(=O)N2C1c1ccc(OC(C)=O)c(OC)c1 (centres undefined) | - | ? | - | - | - | 50µM
Cc1cc(C(=O)CCl)c(C)n1-c1cccc(S(=O)(=O)N2CCOCC2)c1 | - | - | . | - | - | 3.55µM
COC(=O)CC1COc2ccccc2N1C(=O)/C=C/c1ccccc1 (centres undefined) | - | - | - | - | - | -
CCN(CC)CCNC(=O)c1ccc(NC(=O)COc2ccc3c(c2)CCC3)cc1 | 15µM | ? | . | . | . | -
CCc1ccc2[nH]c(=O)c(CN(CCCN3CCOCC3)C(=O)Nc3ccc(F)cc3)cc2c1 | - | ? | - | - | - | -
CNC(=S)N/N=C/c1c(C)c(C(=O)c2ccc(F)cc2)n2ccccc12 | 3.3µM | 8.3µM | - | - | - | -
CC(C)(C)C(=O)NCC12C=CC(O1)C1C(=O)N(c3ccccc3)C(=O)C12 (centres undefined) | 2.1µM | - | - | - | - | 1.6µM
COc1cc(Cl)ccc1OCc1cc(C(=O)NCc2cc(C(C)C)no2)no1 | - | - | - | 67 | 53 | -
O=C(/C=C/c1ccc([N+](=O)[O-])cc1)N(c1ccccn1)C1CCCCC1 | ? | ? | . | - | - | ?
COc1ccc(C2/C=C\CN(C(=O)c3ccccc3)[C@H](Cc3ccccc3)C(=O)N2Cc2ccc(F)cc2)cc1 (some centres undefined) | ? | ? | - | - | - | -
CCOC(=O)c1cc(-c2ccc(OC)cc2)n(CCC(=O)NCCc2ccccc2)c1C | . | . | . | . | . | -
Cc1noc(NS(=O)(=O)c2ccc(NC(=O)C34CC5CC(C3)CC(n3cnc(Br)n3)(C5)C4)cc2)c1C | - | - | - | - | - | -
O=C(CCN1C(=O)c2ccccc2C1=O)N1CCCCCC1 | ? | - | - | 13.0 | - | -
O=C(CC1C(=O)NCCN1Cc1ccc(F)cc1Cl)NC1CCCCCCC1 (centres undefined) | - | - | - | - | - | ?
CC(=O)N1c2c(cc(Br)cc2S(=O)(=O)Nc2ccc(OC(F)(F)F)cc2)CC1C (centres undefined) | . | . | . | . | . | -
COc1ccccc1CNC(=O)C1(c2ccc(Cl)cc2)CC1 | - | - | - | - | - | -
CCc1ccc(Nc2nnc(-c3cc4cc(OC)ccc4oc3=O)s2)cc1 | . | . | . | . | . | -
CSc1cccc(NC(=O)C2CCN(S(=O)(=O)c3ccc4[nH]c(=O)ccc4c3)CC2)c1 | . | . | . | . | . | -
COc1ccccc1Nc1nc(N)nc(CSc2nc(C)cc(C)n2)n1 | . | - | - | - | - | -
